# Measured values published in PMC6792352, “Limited Chemical Structural Diversity Found to Modulate Thyroid Hormone Receptor in the Tox21 Chemical Library” (Environmental Health Perspectives, 2019).
# Structures can show the parent of a compound that is named as a salt.
# Tested on: thyroid hormone receptor (endogenous TRα and TRβ)
# Set-up: species or system GH3-TRE-Luc (rat pituitary); GH3-TRE-Luc luciferase reporter, antagonist mode against 1 nM T3, loss of signal, qHTS
# Conditions: read-out: Average AC50 (uM) GH3-TRE-Antag, antagonist mode, 1 nM T3, no GH3 cytotoxicity hit
row,Structure (SMILES),AC50
1,Clc1ccc(Cn2c(CN3CCCC3)nc3ccccc32)cc1 [Clemizole hydrochloride],13.3 µM
2,COc1ccc2c(c1OC)CN1CCc3cc4c(cc3[C@@H]1C2)OCO4 [Canadine],> 20 µM
3,"Oc1ccc(-c2ccc(O)cc2)cc1 [4,4'-Biphenyldiol]",34.2 µM
4,COc1c(C)c2c(c(O)c1C/C=C(\C)CCC(=O)O)C(=O)OC2 [Mycophenolic acid],0.537 µM
5,O=C(c1ccccc1)C1CCCCC1 [Cyclohexylphenylketone],69.7 µM
6,CC(C)=CCC[C@](C)(O)[C@@H]1CC=C(C)CC1 [Levomenol],38 µM
7,Cc1ccc(/C=N/n2c(-c3ccccc3)csc2=S)cc1 [Fezatione],20.5 µM
8,Cc1ccc(Cl)c(Nc2ccccc2C(=O)O)c1Cl [Meclofenamate sodium],30.6 µM
9,CC(C)(O)C(=O)Nc1ccc([N+](=O)[O-])c(C(F)(F)F)c1 [Hydroxyflutamide],> 70 µM
10,O=c1[nH]c2ccc([S+]([O-])CCN3CCC(Cc4ccc(F)cc4)CC3)cc2o1 (centres unmarked) [Besonprodil],75.9 µM
11,O=C(O)Cn1c(C(=O)Nc2nc(-c3ccccc3Cl)cs2)cc2ccccc21 [Lintitript],> 50 µM
12,c1ccc2c(c1)Oc1ccccc1S2 [Phenoxathiin],> 90 µM
13,"COc1cc(NC(=O)CC(C)=O)c(OC)cc1Cl [4'-Chloro-2',5'-dimethoxyacetoacetanilide]",> 90 µM
14,CO[C@@H]1[C@H](OC(=O)/C=C/C=C/C=C/C=C/C(=O)O)CC[C@]2(CO2)[C@H]1[C@@]1(C)O[C@@H]1CC=C(C)C [Fumagillin],0.0177 µM
15,Cc1cc(CC(=O)O)c(C)n1-c1ccc(Cl)cc1 [Clopirac],38.5 µM
16,Cc1ccccc1C(=O)Nc1ccc(C(=O)N2CCCC(O)c3cc(Cl)ccc32)c(C)c1 (centres unmarked) [Tolvaptan],21.9 µM
17,Brc1cc(Oc2cc(Br)c(Br)c(Br)c2Br)c(Br)c(Br)c1Br [Octabromodiphenyl ether],10.5 µM
18,"Nc1cc(S(=O)(=O)O)cc2cc(S(=O)(=O)O)cc(O)c12 [Monosodium 8-amino-1-naphthol-3,6-disulfonate monohydrate]",52.6 µM
19,CCc1ccc(C(=O)C(C)CN2CCCCC2)cc1 (centres unmarked) [Eperisone hydrochloride],38.3 µM

row,Structure (SMILES),AC50
1,CC(C)(C)c1ccc(CCC=O)cc1 [3-(4-tert-Butylphenyl)propanal],56.6 µM
2,CN(C)C(=O)Nc1ccc(Oc2ccc(Cl)cc2)cc1 [Chloroxuron],64.2 µM
3,COCCCOc1ccnc(C[S+]([O-])c2nc3ccccc3[nH]2)c1C (centres unmarked) [Rabeprazole sodium],51.1 µM
4,"Nc1ccc(C(=O)OCCCOC(=O)c2ccc(N)cc2)cc1 [Propane-1,3-diyl bis(4-aminobenzoate)]",59.8 µM
5,c1cnc2cc3c(cc2n1)[C@@H]1CNC[C@H]3C1 [Varenicline dihydrochloride],63.5 µM
6,COC(=O)[C@H](c1ccccc1Cl)N1CCc2sccc2C1 [Clopidogrel hydrogen sulfate],45.8 µM
7,CN[C@H]1C[C@@H](N)[C@H](O)[C@@H](O[C@@H]2O[C@H](CO)[C@H](O)[C@@H]3OC4(O[C@H]23)O[C@H]([C@@H](N)CO)[C@H](O)[C@H](O)[C@H]4O)[C@@H]1O (some centres unmarked) [Hygromycin B],12.9 µM
8,CO/N=C(/C(=O)OC)c1ccccc1COc1ccccc1C [Kresoxim-methyl],3.65 µM
9,CCO/N=C(\CC)C1=C(O)CC(c2c(C)cc(C)cc2C)CC1=O (centres unmarked) [Tralkoxydim],> 90 µM
10,C[C@]12CC[C@H]3[C@@H](CC[C@@]45O[C@@H]4C(O)=C(C#N)C[C@]35C)[C@@H]1CC[C@@H]2O [Trilostane],> 50 µM
11,CC(=O)[C@H]1CC[C@H]2[C@@H]3CC=C4C[C@@H](O)CC[C@]4(C)[C@H]3CC[C@]12C [Pregnenolone],11.6 µM
12,Cc1ccc2oc(CN(Cc3ccccc3)C(=O)Nc3c(F)cc(F)cc3F)c(-c3ccc(Cl)cc3)c2c1 [FR145237],4.47 µM
13,CCCCC/C=C\C/C=C\C/C=C\CCCCC(=O)O [Gamolenic acid],22.9 µM
14,Cc1cccc(Oc2ccccc2)c1 [1-Methyl-3-phenoxybenzene],82.5 µM
15,O=C1/C(=C/c2cccs2)CCC/C1=C\c1cccs1 [Tenylidone],46.5 µM
16,CON(C)C(=O)Nc1ccc(Cl)c(Cl)c1 [Linuron],61.4 µM
17,O=c1[nH]c(=O)n([C@H]2C[C@H](O)[C@@H](CO)O2)cc1F [Floxuridine],4.49 µM
18,Cc1ccc2nc(-c3ccc(N)cc3)sc2c1S(=O)(=O)O,45.2 µM
19,CCN(CC)CCOc1ccc2c(c1)C(=O)c1cc(OCCN(CC)CC)ccc1-2 [Tilorone],17.6 µM
